This is a sample that favours compounds with a hit; in the whole collection about 2.7% have one here.
Wnt bcat act: activators of Wnt/beta-catenin signaling | actives 1.2% (n = 300,000) | activation, % at 9.35 µM | AID 743398 | Wnt/beta-catenin reporter cell assay, activator, plate reader; in the data active = activation above about 30%, passing the limit was not always enough; inconclusive = no clear call, values can overlap the other calls;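 also: 0% = neutral control wells and 100% = positive control wells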
MITF TRPM1 HTS: MITF TRPM1 promoter activation in melanoma cells; actives 0.75% (n = 300,000); SK-MEL-5 TRPM1-promoter luciferase, 24 h; % of positive control, neutral wells = 0; activation, % at 12.5 µM;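 active = mean activation of at least 80% with every replicate also reaching 80%; inconclusive = mean reaches 80% but some replicate falls short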;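 also: 0% = neutral control wells and 100% = parthenolide positive control wells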
Env fusion inh: blocks HIV Env-driven cell-cell fusion. HeLa-JRFL Env/CEM21 cell fusion, luciferase. inhibition, % at 12.3 µM. actives 1.1% (n = 360,000);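 active = mean replicate inhibition score of at least 50 and every replicate individually at or above 50; inconclusive = only one of the two criteria met; inactive = mean below 50 and not all replicates reaching 50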;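 also: 0% = plate neutral controls and 100% = maraviroc near 300 nM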
INS-1E GSIS act: GLuc luminescence reporter in INS-1E cells, primary screen for activators of glucose-dependent secretion of insulin | INS-1E GLuc reporter insulin secretion, 2-3 h | activation, % at 16.6 µM | actives 0.61% (n = 370,000) | AID 743287;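 active = lowest replicate activation of at least 40%, so every replicate reaches that level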;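 also: 0% = median of neutral control wells and 100% = median of IBMX positive control wells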
CFTR F508del cor: CFTR F508del correction in bronchial cells | activity (quench increase), % at 7.58 µM | actives 0.36% (n = 350,000) | CFBE cells, YFP halide quenching; stimulated with forskolin plus potentiator P3; % fluorescence drop versus neutral controls | AID 720511;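 active = mean added fluorescence quench of at least 8% versus neutral control, with both replicates also reaching 8%; inconclusive = only one of the mean or replicate conditions met; inactive = mean below 8% and not both replicates reaching 8%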;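 also: cells transiently co-express mutant CFTR-F508del with the halide-sensitive YFP; corrector assay measuring rescue of mutant channel to the surface after 24 h compound exposure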
* marks the source's active call; other numbers are inactive results; i = inactive; u = inconclusive; x = no result given; [ ] = another dose, or the depositor's remark.

SMILES	Wnt bcat act	MITF TRPM1 HTS	Env fusion inh	INS-1E GSIS act	CFTR F508del cor
C[C@H](CO)N1C[C@H](C)[C@@H](CN(C)C(=O)C2CCCCC2)Oc2cc(C#CC3CC3)ccc2S1(=O)=O	x	x	10[16.7 µM]	-21	-2
COc1ccc(C=NNc2ccc([N+](=O)[O-])cn2)cc1	16	74	x	x	0
CO[C@@H]1CN(C)C(=O)c2ccc(NS(C)(=O)=O)cc2OC[C@@H](C)N(C)C[C@@H]1C	x	x	x	9	1
Cc1cccc(-c2cc3nc4c(c(N5CCOCC5)n3n2)CCCC4)c1	7	30	x	2	2
C[C@H]1CCCCO[C@H](CN(C)C(=O)Nc2ccc(C(F)(F)F)cc2)[C@@H](C)CN([C@@H](C)CO)C(=O)c2cc(NC(=O)c3ccccc3)ccc2O1	x	x	75*[16.7 µM]	-10	-2
COc1ccc2c3c(n(C)c2c1)[C@@H](CO)N(C(=O)CC1CC1)CC31CN(Cc2nccs2)C1	x	x	x	-1	-2
COc1cc(O)c2c(c1)OC(c1ccc(O)cc1)CC2=O (stereo not given)	-2	13	x	x	-7
Clc1ccccc1CSc1nc2ccncc2[nH]1	39*	67	-6	-32	3
CCNS(=O)(=O)c1ccc(CCC(=O)Nc2cc(Cl)ccc2Oc2ccccc2)cc1	-1	-24	107*	x	x
COc1cccc(C(=O)Nc2ccc3c(c2)C(=O)N(C)C[C@H](OC)[C@H](C)CN(C)[C@@H](C)CO3)c1	x	x	x	-7	3
N/C(=N\OC(=O)COc1ccc2ccccc2c1Br)c1ccccn1	44*	u	-36	10	-4
C[C@@H]1CN([C@@H](C)CO)C(=O)c2cc(NC(=O)CCCCCC(=O)Nc3ccccc3N)ccc2O[C@H]1CN(C)S(=O)(=O)c1ccc(Cl)cc1	x	x	x	-19	1
COCC(=O)N(C)C[C@@H]1Oc2cc(C#CC3CCCC3)ccc2S(=O)(=O)N([C@H](C)CO)C[C@@H]1C	x	x	22[16.7 µM]	-12	0
Cc1ccc(C)c(CNc2ccc(S(=O)(=O)N3CCCCC3)cc2)c1	-2	-15	76*	-10	5
CCC(O)(CC)C(=O)NN(C(=O)Nc1csc2c1CCCC2)c1ccccc1	x	-9	62*	-5	x
C[C@H]1CCCCO[C@H](CN(C)CC2CCCCC2)[C@@H](C)CN([C@@H](C)CO)C(=O)c2cc(NC(=O)c3ccccc3)ccc2O1	x	x	u	-8	-1
COc1ccccc1-c1cn(CC[C@H]2CC[C@H](NC(=O)C3CC3)[C@@H](CO)O2)nn1	x	x	11[16.7 µM]	-4	1
C[C@@H]1CN([C@@H](C)CO)C(=O)c2cc(C3=CCCCC3)cnc2O[C@@H]1CN(C)Cc1ccccc1	x	x	19[16.7 µM]	-7	0
Nc1ccc(C(=O)N/N=C/c2sc(N3CCOCC3)nc2-c2ccccc2)cc1	x	6	-56	11	x
CCCc1cc(C(N)=O)c(NC(=O)c2ccco2)s1	41*	x	-42	x	x
CC(=NNC(=S)N1CC2CCC(CC2)C1)c1cnccn1	-4	-67	-396	17	11*
COCC(=O)N(C[C@@H]1N[C@@H](CO)[C@@H]1c1ccc(-c2ccccc2)cc1)C(C)C	x	x	x	6	-3
C[C@@H]1CN([C@@H](C)CO)C(=O)c2cc(N(C)C)ccc2O[C@@H](C)CCCCO[C@H]1CN(C)C	x	x	1[16.7 µM]	3	-2
COc1cccc(C(=O)NC2=NCCS2)c1	44*	x	-18	x	x
CC(C)(C)c1nc2ccccc2c2nnc(SCC(=O)Nc3nccs3)n12	-12	-24	25	77*	x
SMILES	Wnt bcat act	MITF TRPM1 HTS	Env fusion inh	INS-1E GSIS act	CFTR F508del cor
COc1ccc2c3c([nH]c2c1)[C@@H](CO)N(Cc1ccc(F)cc1)CC31CN(C(=O)NC(C)C)C1	x	x	x	-1	-2
C[C@@H]1CN([C@@H](C)CO)S(=O)(=O)c2ccc(Br)cc2O[C@@H]1CN(C)Cc1ccc(C(=O)O)cc1	x	x	-3[16.7 µM]	-8	1
O=C(NC1CCN(Cc2ccccc2)CC1)c1ccc(Cn2c(=S)[nH]c3ccc(N4CCOCC4)cc3c2=O)cc1	13	81*	16	-1	2
C[C@H]1CN([C@@H](C)CO)C(=O)c2cccc(NC(=O)C3CC3)c2O[C@H]1CN(C)C(=O)Nc1ccc(C(F)(F)F)cc1	x	x	18[16.7 µM]	-5	2
CN(C)C(=O)[C@H]1[C@H](CO)[C@H]2Cn3c(ccc(-c4ccccc4)c3=O)[C@@H]1N2C(=O)C1CCC1	x	x	-23[16.7 µM]	9	x
Cc1noc(C)c1S(=O)(=O)N(C)C[C@H]1OCCCC[C@@H](C)Oc2ccc(NS(=O)(=O)c3cccs3)cc2C(=O)N([C@@H](C)CO)C[C@H]1C	x	x	-7[16.7 µM]	-2	0
COc1ccc(C(CC(=O)c2ccc(C)cc2)Sc2ccccc2N)cc1 (stereo not given)	47*	x	-66	-5	2
COc1ccccc1NC(=O)N[C@@H]1C=C[C@H](CC(=O)NCc2ccc(Cl)c(Cl)c2)O[C@@H]1CO	x	x	74*[16.7 µM]	-6	0
C[C@@]12C(=O)N(Cc3ccco3)CC(=O)N1[C@H]1c3ccccc3OC[C@@H]1[C@@H]2c1ccccc1	-3	3	84*	-29	4
CCN(CC)C(=O)c1ccccc1NS(=O)(=O)c1ccc(C)cc1	x	-9	-2	43*	x
O=C(NC1CCCCCC1)c1c(O)c2ccccc2[nH]c1=O	x	99*	x	x	x
CCc1ccc(NC(=O)c2cc(CC(C)C)on2)cc1	59*	x	0	x	-6
CCOC(=O)c1ccccc1N/C=C/C(=O)c1ccccc1	54*	-7	-65	x	x
C[C@H]1CN([C@@H](C)CO)C(=O)c2cccc(NC(=O)c3ccc(-c4nccs4)cc3)c2O[C@H]1CN(C)C	x	x	x	22	0
CSc1sc(C(=O)O)c2c1C(=O)CC(C)(C)C2	-1	4	-1	x	5
Cc1cccc(OCCC(=O)NNC(=O)Cn2nc(C)cc2C)c1	-1	2	x	-14	3
CC(C)(C)c1cc(-c2n[nH]c(=S)n2-c2ccccc2F)n[nH]1	34*	x	-18	-14	0
C[C@H]1CCCCO[C@H](CN(C)CC2CCCCC2)[C@@H](C)CN([C@@H](C)CO)C(=O)c2cc(NC(=O)NC3CCCCC3)ccc2O1	x	x	16[16.7 µM]	-33	1
O=C(C[C@H]1CC[C@@H]2[C@H](COC[C@H](O)CN2Cc2ccc(Oc3ccccc3)cc2)O1)N1CCc2ccccc2C1	x	x	46[16.7 µM]	x	11*
O=C(NC1CCN(Cc2ccccc2)C1)c1cccc(S(=O)(=O)N2CCOCC2)c1 (stereo not given)	-1	-8	-13	9	1
O=c1c2ccccc2oc2cc(-c3ccc4[nH]ccc4c3)ccc12	10	54	i	x	10*
C[C@H]1CN([C@@H](C)CO)C(=O)c2cc(-c3cncnc3)cnc2O[C@@H]1CN(C)C(=O)Cc1cccnc1	x	x	-25[16.7 µM]	-1	0
CNC[C@H]1Oc2ccc(NC(=O)C3CC3)cc2C(=O)N([C@@H](C)CO)C[C@H]1C	x	x	-9[16.7 µM]	18	2
Cc1cc(Cl)ccc1OCC(=O)NNC(=O)C1CSC2(C)CCC(=O)N12 (stereo not given)	-1	8	71*	-3	-1
CCOC(=O)c1c(CSc2cccs2)n(C)c2cc(Br)c(O)c(CN(C)C)c12	1	13	85*	-41	-4
O=C(CCCCCn1c(=S)[nH]c2ccc(N3CCOCC3)cc2c1=O)NC1CCN(Cc2ccccc2)CC1	-4	2	8	15	1
CCCN1C[C@@H](C)[C@@H](OC)CN(C)C(=O)c2ccc(NC(=O)CC(F)(F)F)cc2OC[C@@H]1C	x	x	31[16.7 µM]	1	-2
Cc1ccc2c(c1)Sc1c(ccc3ccccc13)N2	46*	8	-244	-5	1
